Measured values reported in PubChem BioAssay (NCATS).
Results filed as inconclusive are left out. Unmarked numbers belong to inactive results. The source made the active and inactive calls. Calls come from the whole dose curve; as a rule, active = well fitted inhibition curve with a large enough effect; inconclusive = small, poorly fitted or top-dose-only effect; inactive = flat fitted curve, though single readings scatter.

Assay: qHTS for Inhibitors of Plasmodium falciparum (HB3) proliferation (AID 504318); note: nearly all actives have a fitted effect of over 60% in size;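 for activity change, negative = inhibition: 0% = DMSO vehicle and -100% = artemisinin control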
Conditions: P. falciparum HB3 in erythrocytes, SYBR Green DNA, 72 h; series mostly up to 7.21 µM; activity change, negative = inhibition: at the top concentration
Outline: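 Parasite growth measured as SYBR Green DNA fluorescence (ex 485, em 535 nm) after overnight lysis following 72 h culture at 37 °C, 0.3% parasitemia, 2.5% hematocrit. Values normalized against DMSO and 0.29 uM artemisinin controls, with plate-stack correction.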
Potency is the fitted concentration of half-maximal effect.

Structure (SMILES)	activity change, negative = inhibition [%]	Potency
COC(=O)[C@H]1[C@@H](c2ccccc2)NC(=O)N(Cc2ccccc2)[C@@H]1C	3.88	
COc1cccc([C@H]2Oc3ccc(OC)cc3C(=NOC[C@@H](O)COCc3ccco3)[C@H]2O)c1	-1.57	
COC(=O)CC=C[C@@H](C)[C@H](OC)c1c(Br)ccc2c1OCO2		inactive
C=CCN=C1NC(c2cccc(F)c2)C(C(=O)OC)=C(C)N1Cc1ccccc1 (centres undefined)	2.51	
CC=COC(=O)N[C@@H](c1ccccc1)[C@]1(C(=O)OC)CCCC1=O	5.59	
COC(=O)N1C(c2ccccc2)=Cc2ccccc2C1CC(C)=O (centres undefined)	3.07	
CC(C)=CCN1C(=O)[C@]2(O[C@H](C)CC3=CCCC32)c2c(Br)cccc21 (some centres undefined)	-14.7	
COC(=O)C[C@H]1c2ccccc2C2=C(C[C@@H](C)[C@H]3C(=O)NC(=O)[C@@H]23)N1C(=O)OC		inactive
COCCN1C(=O)NC(c2cccc(C(F)(F)F)c2)C(C(C)=O)=C1C (centres undefined)	6.8	
CC1(OC(=O)CCc2ccccc2)C(=O)C=C2C=C(c3ccsc3)OC=C2C1=O (centres undefined)	2	
O=P1(O)Oc2c(c(-c3ccccc3)cc3ccc4ccccc4c23)-c2c(-c3ccccc3)cc3ccc4ccccc4c3c2O1	-2.43	
COC(=O)N1C(C2CC2)=Cc2ccccc2C1CC(C)=O (centres undefined)	-14.5	
CC(C)=CCN1C(=O)[C@]2(OCCC=C[C@H]2C)c2c(Br)cccc21	-9.5	
COC(=O)CC=C1c2ccc(OC)cc2[C@@H](OC)[C@@H]1C	-13.3	
C#CCN1C(=O)[C@]2(O[C@H](C)CC3=CCCC32)c2c(Br)cccc21 (some centres undefined)	-7.41	
COC(=O)N[C@H](c1ccccc1)C(C(=O)OC)C(=O)OC		1900 nM (active)
C[C@@H]1CC[C@H]2C(=O)N(Cc3ccccc3)C[C@@H](O)CN2[C@@H]1c1cccc(Br)c1	-8.67	
COc1cc2c(c(OC)c1OC)CC(C)=C(C)CC2NC(=O)C(F)(F)F (centres undefined)	-6.08	
CC1(O)C(=O)C=C2C=C(c3ccc(C#N)cc3)OC=C2C1=O (centres undefined)	1.42	
COCCN1C(=O)NC(c2ccco2)C(C(=O)OC)=C1C (centres undefined)	4.78	

Structure (SMILES)	activity change, negative = inhibition [%]	Potency
CC(CCC#N)[N+](=O)[O-] (centres undefined)	-4.01	
COC[C@@H](OC(C)=O)[C@H]1OCc2ccccc2[C@H]1C=Cc1ccccc1	-10.7	
COc1ccc(-c2nc3c(c4c2C[C@H](c2ccccc2)OC4)CN(C(=O)Nc2cccc(C#N)c2)CC3)c(C)c1		inactive
COc1ccc(COC(=O)NN=C2C[C@@H](O)[C@@H](O)[C@@H]3[C@H]4C(=O)N([C@@H](C)c5ccccc5)C(=O)[C@@H]4CC[C@H]23)cc1	-7.81	
CC1(OC(=O)C2CCCC2)C(=O)C=C2C=C(c3ccsc3)N(C3CC3)C=C2C1=O (centres undefined)		inactive
CC(C)(C)Nc1oc(-c2ccccc2)nc1-c1ccccc1	0.61	
COc1ccc(NC2=CC(c3ccccc3)N(c3ccc(OC)cc3)C2=O)cc1 (centres undefined)	-2.65	
C[C@H]1[C@H](N=[N+]=[N-])[C@H](O)CCO[C@@H]1c1ccccc1	3.57	
COC(=O)[C@H](Cc1ccccc1)NC(=O)O[C@@H]1C(=O)c2cc(OC)ccc2O[C@H]1c1ccc(OC)c(Br)c1	-5.57	
CC#CCN1c2ccccc2[C@]23CCC(=O)N(Cc4cccc(C(F)(F)F)c4)C2=NC(C(=O)OC)=C(C(=O)OC)[C@H]13	-14.2	
COC1=C[C@H](C(=O)NCc2ccc(Br)cc2)[C@H](C)[C@@H](c2ccccc2)CC1=O	-8.68	
COC(=O)N[C@@H](c1cccc(F)c1)C(C(C)=O)C(=O)OC (some centres undefined)	-2.4	
CC(=O)C1=C(C)N(Cc2ccccc2)C(=O)NC1c1ccc(Br)cc1 (centres undefined)	-13.6	
C=CC1=C2C=C(C3CC3)N(CCOC)C=C2C(=O)C(C)(OC(=O)c2ccco2)C1=O (centres undefined)		inactive
COCC=CC1=CC2=CC(=O)C(C)(OC(=O)c3cnc4ccccc4n3)C(=O)C2=CN1CC1CC1 (centres undefined)	4.71	
C=CCN1C(=O)CC[C@@]23C1=NC(C(=O)OC)=C(C(=O)OC)[C@@H]2N(C)c1ccccc13	-4.11	
COC(=O)NC(c1ccccc1)c1c[nH]c2ccc(OC)cc12 (centres undefined)	-4.37	
CCCC[C@]12Cc3cc(OC)c(OC)cc3[C@H](O1)C1=C(CC3(CCCCC3)OC1=O)O2	-3.3	
C=C(C)C(O)C=Cc1ccc(C(F)(F)F)cc1 (centres undefined)	-7.04	
